± gives the standard deviation.

What all share (experiment): peptide microarray binding signal (635 nm), min-max normalized on array (fraction of array maximum); higher = stronger binding
Common to all, as to details: peptide region: H3 112-124

Assay [1] has as its target T1, HaloTag-ATRX ADD domain (163-292).
T1 chain: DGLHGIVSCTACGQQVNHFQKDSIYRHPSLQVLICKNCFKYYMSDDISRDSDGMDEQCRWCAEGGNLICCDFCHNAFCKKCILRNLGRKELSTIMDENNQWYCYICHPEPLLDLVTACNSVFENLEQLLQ
In short, it runs like this:
(§1)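 Within each library, mean intensities of triplicate spots were min-max scaled to give the binding signal. The spots were histone 13-mer peptide–cellulose conjugates on nitrocellulose with a Cy3 tracer, blocked overnight at 4°C. They were then probed for 1 h at 4°C using biotin-labelled HaloTag reader fusions (10 nM to 1 μM) with streptavidin-Alexa Fluor 647 or rabbit histone antibodies (1:10,000 to 1:2,000) with anti-rabbit Alexa 647, and scanned at 635 nm for signal and 532 nm for misprints on an Axon GenePix 4000B.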

For assay [2], the target named is HaloTag-ING2 PHD (mouse Ing2 200-280). In short, it runs like this: as §1
For assay [3], the target named is anti-H3K4me3 antibody ab8580. An outline of the steps:
as §1

In assay [4] the target is anti-H3K9me3 antibody ab8898. In short, it runs like this:
as §1

Setting [5] is: peptide modifications: H3K115me2 H3K122ac, binder concentration: 1:2,000 dilution.
Where [6] appears, read: peptide modifications: H3K115me2 H3K122ac, binder concentration: 1:10,000 dilution.
The mark [7] stands for this setting: peptide modifications: H3K115me3 H3R116me2s, binder concentration: 1:2,000 dilution.
The mark [8] stands for this setting: peptide modifications: H3K115me3 H3R116me2s, binder concentration: 1:10,000 dilution.
[9] abbreviates: peptide modifications: H3K115me2, binder concentration: 1:2,000 dilution.
Where [10] appears, read: peptide modifications: H3K115me2, binder concentration: 1:10,000 dilution.
Setting [11] is: peptide modifications: H3K115me3 H3R116cit, binder concentration: 1:2,000 dilution.
Where [12] appears, read: peptide modifications: H3K115me3 H3R116cit, binder concentration: 1:10,000 dilution.
The mark [13] stands for this setting: peptide modifications: H3K115me3 H3K122me3, binder concentration: 1:2,000 dilution.
Where [14] appears, read: peptide modifications: H3K115me3 H3K122me3, binder concentration: 1:10,000 dilution.
The mark [15] stands for this setting: peptide modifications: H3K115me3 H3K122me2, binder concentration: 1:2,000 dilution.
The mark [16] stands for this setting: peptide modifications: H3K115me3 H3K122me2, binder concentration: 1:10,000 dilution.
Where [17] appears, read: peptide modifications: H3K115me2 H3K122me3, binder concentration: 1:2,000 dilution.
[18] abbreviates: peptide modifications: H3K115me2 H3K122me3, binder concentration: 1:10,000 dilution.
The mark [19] stands for this setting: peptide modifications: H3K115me3 H3K122me1, binder concentration: 1:2,000 dilution.
[20] abbreviates: peptide modifications: H3K115me3 H3K122me1, binder concentration: 1:10,000 dilution.
Setting [21] is: peptide modifications: H3K115me2 H3R116me2a, binder concentration: 1:2,000 dilution.
Where [22] appears, read: peptide modifications: H3K115me2 H3R116me2a, binder concentration: 1:10,000 dilution.
[23] abbreviates: peptide modifications: H3K115me3 H3K122ac, binder concentration: 1:2,000 dilution.
Setting [24] is: peptide modifications: H3K115me3 H3K122ac, binder concentration: 1:10,000 dilution.

Turning to IHAKRVTIMPKDI [H3 112-124 I H A Kme2 R V T I M P Kac D I], the “peptide microarray binding signal” value in assay [1] (peptide modifications: H3K115me2 H3K122ac, binder concentration: 50 nM) was 0.00357 ± 5.2e-05; in assay [1] (peptide modifications: H3K115me2 H3K122ac, binder concentration: 500 nM) it was 0.006 ± 0.00044; in assay [2] (peptide modifications: H3K115me2 H3K122ac, binder concentration: 10 nM), 0.0178 ± 0.0029; in assay [2] (peptide modifications: H3K115me2 H3K122ac, binder concentration: 100 nM), 0.0235 ± 0.0049; in assay [3] (setting [5]), 0.00145 ± 0.00019; in assay [3] (setting [6]), 0.00188 ± 0.00012. Moreover, the “peptide microarray binding signal” value in assay [4] (setting [5]) worked out at 0.00186 ± 0.00037; in assay [4] (setting [6]), 0.00277 ± 0.00067.
Consider IHAKRVTIMPKDI [H3 112-124 I H A Kme3 Rme2s V T I M P K D I], for which the “peptide microarray binding signal” value amounted to 0.00351 ± 6.2e-05 in assay [1] (peptide modifications: H3K115me3 H3R116me2s, binder concentration: 50 nM); 0.00576 ± 0.00044 in assay [1] (peptide modifications: H3K115me3 H3R116me2s, binder concentration: 500 nM); 0.0107 ± 0.00099 in assay [2] (peptide modifications: H3K115me3 H3R116me2s, binder concentration: 10 nM); 0.0126 ± 0.0027 in assay [2] (peptide modifications: H3K115me3 H3R116me2s, binder concentration: 100 nM); 0.00608 ± 0.0018 in assay [3] (setting [7]); 0.0069 ± 0.00085 in assay [3] (setting [8]). Further, the “peptide microarray binding signal” value in assay [4] (setting [7]) stood at 0.0055 ± 0.00076; in assay [4] (setting [8]), 0.00386 ± 0.00058.
In the case of IHAKRVTIMPKDI [H3 112-124 I H A Kme2 R V T I M P K D I], the “peptide microarray binding signal” value in assay [1] (peptide modifications: H3K115me2, binder concentration: 50 nM) was determined as 0.0058 ± 7e-05; in assay [1] (peptide modifications: H3K115me2, binder concentration: 500 nM) it was 0.012 ± 0.0003; in assay [2] (peptide modifications: H3K115me2, binder concentration: 10 nM), 0.0144 ± 0.00078; in assay [2] (peptide modifications: H3K115me2, binder concentration: 100 nM), 0.0293 ± 0.0017; in assay [3] (setting [9]), 0.00506 ± 0.00089; in assay [3] (setting [10]), 0.00588 ± 0.00054. Besides, the “peptide microarray binding signal” value is 0.00495 ± 0.00045 in assay [4] (setting [9]) and 0.00479 ± 0.00031 in assay [4] (setting [10]).
Regarding IHAKRVTIMPKDI [H3 112-124 I H A Kme3 Rcit V T I M P K D I], the “peptide microarray binding signal” value in assay [1] (peptide modifications: H3K115me3 H3R116cit, binder concentration: 50 nM) is 0.00821 ± 0.00022; in assay [1] (peptide modifications: H3K115me3 H3R116cit, binder concentration: 500 nM), 0.0148 ± 0.00063; in assay [2] (peptide modifications: H3K115me3 H3R116cit, binder concentration: 10 nM), 0.0661 ± 0.012; in assay [2] (peptide modifications: H3K115me3 H3R116cit, binder concentration: 100 nM), 0.0923 ± 0.011; in assay [3] (setting [11]), 0.0677 ± 0.0083; in assay [3] (setting [12]) it was 0.058 ± 0.0049. Also, the results for the “peptide microarray binding signal” value in assay [4] (setting [11]) and in assay [4] (setting [12]) were 0.0746 ± 0.0023 and 0.0265 ± 0.00085, respectively.
As to IHAKRVTIMPKDI [H3 112-124 I H A Kme3 R V T I M P Kme3 D I], the “peptide microarray binding signal” value was found to be 0.00652 ± 0.00013 in assay [1] (peptide modifications: H3K115me3 H3K122me3, binder concentration: 50 nM); 0.014 ± 0.00024 in assay [1] (peptide modifications: H3K115me3 H3K122me3, binder concentration: 500 nM); 0.08 ± 0.013 in assay [2] (peptide modifications: H3K115me3 H3K122me3, binder concentration: 10 nM); 0.133 ± 0.011 in assay [2] (peptide modifications: H3K115me3 H3K122me3, binder concentration: 100 nM); 0.0798 ± 0.017 in assay [3] (setting [13]); 0.0823 ± 0.0064 in assay [3] (setting [14]). For the same molecule, the results for the “peptide microarray binding signal” value in assay [4] (setting [13]) and in assay [4] (setting [14]) were 0.0648 ± 0.013 and 0.0227 ± 0.0026, respectively.
As to IHAKRVTIMPKDI [H3 112-124 I H A Kme3 R V T I M P Kme2 D I], the “peptide microarray binding signal” value in assay [1] (peptide modifications: H3K115me3 H3K122me2, binder concentration: 50 nM) was determined as 0.00464 ± 6.3e-05; in assay [1] (peptide modifications: H3K115me3 H3K122me2, binder concentration: 500 nM), 0.009477 ± 4.6e-05; in assay [2] (peptide modifications: H3K115me3 H3K122me2, binder concentration: 10 nM) it was 0.0436 ± 0.0022; in assay [2] (peptide modifications: H3K115me3 H3K122me2, binder concentration: 100 nM), 0.0676 ± 0.0025; in assay [3] (setting [15]), 0.0196 ± 0.00059; in assay [3] (setting [16]) it was 0.0182 ± 0.0013. The “peptide microarray binding signal” value was determined as 0.0246 ± 0.0043 in assay [4] (setting [15]) and 0.00894 ± 0.00038 in assay [4] (setting [16]).
As to IHAKRVTIMPKDI [H3 112-124 I H A Kme2 R V T I M P Kme3 D I], the “peptide microarray binding signal” value in assay [1] (peptide modifications: H3K115me2 H3K122me3, binder concentration: 50 nM) was determined as 0.00401 ± 7.2e-05; in assay [1] (peptide modifications: H3K115me2 H3K122me3, binder concentration: 500 nM), 0.0105 ± 0.00042; in assay [2] (peptide modifications: H3K115me2 H3K122me3, binder concentration: 10 nM), 0.0258 ± 0.0013; in assay [2] (peptide modifications: H3K115me2 H3K122me3, binder concentration: 100 nM) it was 0.0359 ± 0.0052; in assay [3] (setting [17]), 0.00289 ± 0.00018; in assay [3] (setting [18]) it was 0.00274 ± 0.00017. In addition, the “peptide microarray binding signal” value in assay [4] (setting [17]) was 0.0105 ± 0.0013; in assay [4] (setting [18]) it was 0.00536 ± 0.00056.
As to IHAKRVTIMPKDI [H3 112-124 I H A Kme3 R V T I M P Kme D I], the “peptide microarray binding signal” value in assay [1] (peptide modifications: H3K115me3 H3K122me1, binder concentration: 50 nM) is 0.006489 ± 2.2e-05; in assay [1] (peptide modifications: H3K115me3 H3K122me1, binder concentration: 500 nM), 0.0138 ± 0.00023; in assay [2] (peptide modifications: H3K115me3 H3K122me1, binder concentration: 10 nM) it was 0.0505 ± 0.0051; in assay [2] (peptide modifications: H3K115me3 H3K122me1, binder concentration: 100 nM), 0.0785 ± 0.0067; in assay [3] (setting [19]), 0.0317 ± 0.0091; in assay [3] (setting [20]) it was 0.0326 ± 0.0097. Also, the figures for the “peptide microarray binding signal” value in assay [4] (setting [19]) and in assay [4] (setting [20]) were 0.0313 ± 0.0018 and 0.0119 ± 0.00075, respectively.
IHAKRVTIMPKDI [H3 112-124 I H A Kme2 Rme2a V T I M P K D I]: the “peptide microarray binding signal” value in assay [1] (peptide modifications: H3K115me2 H3R116me2a, binder concentration: 50 nM) was 0.00392 ± 0.00012; in assay [1] (peptide modifications: H3K115me2 H3R116me2a, binder concentration: 500 nM), 0.0121 ± 0.00062; in assay [2] (peptide modifications: H3K115me2 H3R116me2a, binder concentration: 10 nM) it was 0.013 ± 0.0011; in assay [2] (peptide modifications: H3K115me2 H3R116me2a, binder concentration: 100 nM) it was 0.015 ± 0.0041; in assay [3] (setting [21]), 0.00655 ± 0.00081; in assay [3] (setting [22]), 0.00291 ± 6.6e-05. Besides, the “peptide microarray binding signal” value came out at 0.00612 ± 0.00057 in assay [4] (setting [21]) and 0.00346 ± 0.00033 in assay [4] (setting [22]).
IHAKRVTIMPKDI [H3 112-124 I H A Kme3 R V T I M P Kac D I]: the “peptide microarray binding signal” value worked out at 0.00408 ± 6.9e-05 in assay [1] (peptide modifications: H3K115me3 H3K122ac, binder concentration: 50 nM); 0.00905 ± 0.0013 in assay [1] (peptide modifications: H3K115me3 H3K122ac, binder concentration: 500 nM); 0.0419 ± 0.0077 in assay [2] (peptide modifications: H3K115me3 H3K122ac, binder concentration: 10 nM); 0.0725 ± 0.024 in assay [2] (peptide modifications: H3K115me3 H3K122ac, binder concentration: 100 nM); 0.0222 ± 0.0067 in assay [3] (setting [23]); 0.0228 ± 0.0068 in assay [3] (setting [24]). The “peptide microarray binding signal” value in assay [4] (setting [23]) is 0.0259 ± 0.0045; in assay [4] (setting [24]) it was 0.0117 ± 0.0018.
